These results are taken from PubChem BioAssay AID602365 (National Center for Advancing Translational Sciences (NCATS), 2012).

Each structure is given as a SMILES string. Results filed as inconclusive are left out. Unmarked numbers belong to inactive results. Active and inactive are the calls of the source. The call rests on the fitted dose curve; in most records, active means well fitted inhibition curve with a large enough effect; inconclusive means small, poorly fitted or top-dose-only effect; inactive means flat fitted curve, though single readings scatter.

Luciferin 4-monooxygenase (Photinus pyralis), sequence (P08659 whole entry, looked up): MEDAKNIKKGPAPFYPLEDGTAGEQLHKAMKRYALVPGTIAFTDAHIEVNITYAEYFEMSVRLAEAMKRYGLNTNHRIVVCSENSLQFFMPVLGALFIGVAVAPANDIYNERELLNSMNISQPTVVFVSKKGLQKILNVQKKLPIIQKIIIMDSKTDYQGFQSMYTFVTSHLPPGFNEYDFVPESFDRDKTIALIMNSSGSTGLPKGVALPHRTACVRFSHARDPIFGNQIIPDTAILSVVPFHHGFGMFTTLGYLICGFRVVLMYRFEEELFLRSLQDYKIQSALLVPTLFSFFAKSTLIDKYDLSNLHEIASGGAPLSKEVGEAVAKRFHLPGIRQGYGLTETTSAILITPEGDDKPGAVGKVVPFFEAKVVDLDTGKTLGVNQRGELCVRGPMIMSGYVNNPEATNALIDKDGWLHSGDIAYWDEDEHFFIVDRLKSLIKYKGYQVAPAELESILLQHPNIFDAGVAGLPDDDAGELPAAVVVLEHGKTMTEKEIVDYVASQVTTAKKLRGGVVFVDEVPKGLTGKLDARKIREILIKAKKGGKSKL

The test concerns the target Luciferin 4-monooxygenase (Photinus pyralis) (UniProt P08659). The test can be described thus: FLuc inhibitory activity for the follow-up compounds in a biochemical assay with 1mM D-luciferin. To be noted: purified FLuc, luminescence; series mostly up to 57.5 µM; activity change, negative = inhibition: at the top concentration. The text has this:
NCGC Assay Overview: Firefly (Photinus pyralis) luciferase is one of the most commonly used transcriptional reporters. It is considered one of the more dynamically responsive reporters - that is, responsive to changes in reporter transcription - as it requires no post-translational modifications and is enzymatically active directly after protein synthesis (Wood, 1998). With no endogenous expression in mammalian cells and without the requirement of external excitation, it offers very little background signal, thus generally providing excellent signal to background for most assays. Previous profiling work to determine the prevalence of compounds that affect FLuc enzymatic activity (PubChem AID 411) identified that ~3% of the MLSMR library (then at ~72K) inhibited FLuc. […] Of the compounds identified in this profile that inhibited FLuc, 151 compounds were selected for further analysis, in an effort to better understand their mode of inhibiting FLuc. The assay described here was to determine the activity of the compounds in a FLuc assay that contained a KM concentration of ATP and a high concentration (1mM) of D-luciferin.
NCGC Assay Protocol Summary: Reagents: 50mM Tris acetate, pH 7.5; 10mM Mg acetate; 1mM D-luciferin (Sigma #L9504); 10uM ATP; 0.01% Tween-20; 0.05% BSA; 10nM P. pyralis luciferase (Sigma #L9506) Control compounds used were two known firefly luciferase inhibitors (3-(5-(3-chlorophenyl)-1,2,4-oxadiazol-3-yl)benzoic acid and 5-(2-fluorophenyl)-3-phenyl-1,2,4-oxadiazole), and DMSO. Three microliters containing firefly luciferase substrates in buffer (final concentrations: 50mM Tris acetate, pH 7.5, 10mM Mg acetate, 0.01% Tween-20, 0.05% BSA, 1mM D-luciferin, 10uM ATP) are dispensed into each well of a Greiner white, solid-bottom 1536-well format plate using a flying reagent dispenser (FRD). These assay plates were then treated with 23nL of compound or DMSO using a Kalypsys pin tool, which allows for delivery of a 12-point intraplate titration of each compound to the assay plate (quantitative HTS), with a final compound concentrations ranging from approximately ~60uM to 0.3nM. One microliter of firefly luciferase in […] Tris-acetate buffer was then delivered by FRD to each well for a final enzyme concentration of 10nM. Luciferase activity was then measured using a ViewLux CCD imager (PerkinElmer), with an average exposure time of 2-30 seconds (2X binning, medium/high gain).
With `CN(C)S(=O)(=O)c1ccc(C(=O)Nc2cccc(C(=O)O)c2)cc1`, the “activity change, negative = inhibition” value was -19.5%.

For `O=C(Cc1ccccc1)Nc1ccccc1C(=O)Nc1ccc(C(=O)O)cc1`, the “activity change, negative = inhibition” value was -0.0902%.

On to `CCOC(=O)N1CCN(CC(=O)Nc2nc3ccc(OC)cc3s2)CC1`, for which the “activity change, negative = inhibition” value was -4.7%.

`Cc1ccc(C(=O)Nc2cccc(C(=O)O)c2)cc1S(=O)(=O)N1CCCC1`: the Potency is 4.61 µM (active).

With `COc1ccc2nc(NC(=O)CCc3nc(-c4ccccc4F)no3)sc2c1`, the “activity change, negative = inhibition” value is -3.48%.

With `O=C(Nc1ccc(Cl)cc1-c1nc2ccccc2s1)c1ccco1`, the “activity change, negative = inhibition” value is -9.53%.

With `CC(C)(C)NC(=O)c1ccccc1-c1nc2ccccc2s1`, the “activity change, negative = inhibition” value is -9.2%.

For `COc1ccc(-c2nc3ccccc3s2)cc1O`, the Potency was 0.651 µM (active).

As for `O=S(=O)(c1ccc(-c2nc3ccccc3s2)cc1)N1CCCC1`, the “activity change, negative = inhibition” value was -18.8%.

Consider `CCOc1ccc2nc(NC(=O)c3ccoc3C)sc2c1`, for which the Potency is 2.91 µM (active).

Regarding `Cc1ccc(C(=O)O/N=C(\N)c2ccccn2)c(Cl)c1`, the Potency was 0.0919 µM (active).

Turning to `O=C(Nc1ccccc1C(=O)O)c1cc(S(=O)(=O)Nc2cccc(F)c2)ccc1Cl`, the “activity change, negative = inhibition” value is -13.3%.

As to `O=C(O)c1ccc(NC(=O)c2cccc(NC(=O)c3cccs3)c2)cc1`, the Potency is 32.6 µM (active).

For the compound `CCOc1ccc2nc(NC(=O)c3ccccn3)sc2c1`, the Potency was 2.06 µM (active).

Consider `Cc1ccc2sc(-c3ccc(NC(=O)c4cc(-n5cnnc5)ccc4Cl)cc3)nc2c1`, for which the Potency is 18.3 µM (active).

In the case of `CCOc1ccc2nc(NC(=O)c3ccccc3)sc2c1`, the Potency is 1.46 µM (active).

For the compound `O=C(Nc1ccccc1C(=O)O)c1cccc(NC(=O)c2ccco2)c1`, the Potency was 20.6 µM (active).

Regarding `O=C(Nc1ccccc1C(=O)O)c1cccc(NC(=O)c2ccccc2Cl)c1`, the Potency was 36.6 µM (active).

Regarding `CC(=O)Oc1ccc(C(=O)Nc2ccccc2C(=O)Nc2cccc(C(=O)O)c2)cc1`, the Potency was 16.3 µM (active).

For `Cc1ccc(C(=O)Nc2cccc(C(=O)O)c2)cc1S(=O)(=O)N1CCCCC1`, the Potency is 4.11 µM (active).

Consider `COc1ccc2nc(NC(=O)c3ccc([N+](=O)[O-])o3)sc2c1`, for which the Potency is 5.8 µM (active).

As for `Nc1ccc2nc(-c3ccc(O)cc3)sc2c1`, the Potency is 1.3 µM (active).

For the compound `Cc1ccc(C(=O)Nc2cccc(C(=O)O)c2)cc1`, the Potency was 4.11 µM (active).

For the compound `O=C(Nc1ccccc1C(=O)O)c1ccc(NC(=O)C2CCCCC2)cc1`, the Potency is 16.3 µM (active).

For the compound `CC(C)C(=O)Nc1cccc(C(=O)Nc2ccccc2C(=O)O)c1`, the Potency is 18.3 µM (active).

In the case of `Cc1ccc(S(=O)(=O)N2CCN(C(=O)c3ccccc3-c3nc4ccccc4s3)CC2)c(C)c1`, the “activity change, negative = inhibition” value is -5.01%.

As for `COc1cc(C(=O)Nc2cc(C)c(O)c(-c3nc4ccccc4s3)c2)cc(OC)c1OC`, the “activity change, negative = inhibition” value is 7.61%.

For the compound `CCOc1ccc2nc(NC(=O)c3cc([N+](=O)[O-])ccc3N3CCOCC3)sc2c1`, the “activity change, negative = inhibition” value is 0%.

As for `C/C(=N\NC(=O)c1ccccc1NC(=O)c1ccc(Cl)cc1)c1ccncc1`, the Potency was 0.0517 µM (active).

For the compound `COc1ccc2nc(NC(=O)Cc3cccs3)sc2c1`, the Potency was 13 µM (active).

As for `COc1ccc(-c2cccc(C(=O)Nc3cccc(C(=O)O)c3)c2)cc1`, the Potency was 18.3 µM (active).

For `O=C(O)c1cccc(NC(=O)c2cccc(S(=O)(=O)N3CCc4ccccc4C3)c2)c1`, the “activity change, negative = inhibition” value was -21.1%.

On to `COc1ccc2nc(NC(=O)c3cnccn3)sc2c1`, for which the Potency was 6.51 µM (active).

Take `Cc1c(NS(C)(=O)=O)cccc1-c1nc2ccccc2s1`: the Potency was 16.3 µM (active).

As for `COc1ccc(NS(=O)(=O)c2cccc(C(=O)Nc3ccccc3C(=O)O)c2)cc1`, the “activity change, negative = inhibition” value is -13.9%.

`COc1ccc2nc(NC(=O)c3ccco3)sc2c1`: the Potency is 3.26 µM (active).

Take `Cc1ccc(NS(=O)(=O)c2ccc(Cl)c(C(=O)Nc3cccc(C(=O)O)c3)c2)cc1`: the “activity change, negative = inhibition” value is -7.82%.

For `COc1ccc2nc(NC(=O)CCc3ccc(OC)c(OC)c3)sc2c1`, the “activity change, negative = inhibition” value was -15.1%.

For the compound `O=C(COC(=O)c1ccccc1[N+](=O)[O-])c1ccc2c(c1)OCO2`, the Potency is 0.0461 µM (active).

For the compound `COc1cc(OC)cc(C(=O)Nc2ccccc2-c2nc3ccccc3s2)c1`, the “activity change, negative = inhibition” value is 1.62%.
